# In the library only some 4.1% were active in any assay of this set; here they are far more common.
# ssDAF-12 act – activates DAF-12 receptor from parasite S. stercoralis; HEK293 ssDAF-12/GRIP1 lit1-tk-luc reporter, luminescence; % of 3 µM dafachronic acid response; activation, % at 6.8 µM; 1% of 370,000 active; AID 652126;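 active = activation above the mean over all tested compounds plus 3 SD, cut at about 0.9% in these data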;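 also: 0% = DMSO-only wells and 100% = 3 µM delta7-dafachronic acid wells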
# PolyA inh – blocks polyadenylation in yeast reporter cells; S. cerevisiae SKY197-pL101 polyadenylation reporter, beta-gal luminescence; efflux-impaired pdr1/pdr3 knockout yeast; score 100 = 6 SD above DMSO; activity score, % at 12 µM; 0.02% of 300,000 active; AID 1875;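 active = lowest replicate activity score at least 50, where 100 means six control SD above control mean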;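 also: yeast exposed to compound for 9 h at 30 °C; higher score means more reporter readthrough which indicates perturbed polyadenylation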
# hcDAF-12 act – activators of H. contortus DAF-12 nuclear receptor; HEK293 hcDAF-12 lit1-tk-luc reporter, luminescence; 0% DMSO, 100% Δ7-dafachronic acid; activation, % at 6.8 µM; 1.4% of 370,000 active; AID 652067;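 active = activation above the mean of all tested compounds plus 3 SD, cut at about 5.5% in these data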;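 also: 100% = response to 3 µM Δ7-dafachronic acid high control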
# DAX1 inh-1 – blocks DAX1 repression of SF-1 activated StAR promoter | HEK293T StAR-luciferase reporter, SF-1/DAX-1 repression relief | inhibition, % at 6.8 µM | 1.1% of 370,000 active | AID 652010;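 active = inhibition above the mean over all tested compounds plus 3 SD, cut at about 3.6% in these data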;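 also: 0% = DAX-1 cells with DMSO and 100% = cells lacking DAX-1 with DMSO; higher inhibition means more luminescence from relief of DAX-1 repression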
# hgDAF-12 ag – activates the H. glycines DAF-12 receptor ligand-binding domain; 1.8% of 370,000 active; activation, % at 6.8 µM; HEK293 GAL4-hgDAF12 UAS-luciferase reporter, agonist luminescence; normalized to butyrate control;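 active = activation above a cutoff set at the mean of all screened compounds plus 3 SD, cut at about 10% in these data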;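 also: 0% = DMSO wells and 100% = sodium butyrate wells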
# DAX1 inh-2 – inhibitors of human orphan nuclear receptor DAX1 (NR0B1); 0.99% of 340,000 active; inhibition, % at 6.75 µM; HEK293 Gal4-DAX1 luciferase reporter, luminescence; AID 504766; P51843;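 active = inhibition above the mean over all tested compounds plus 3 SD, cut at about 4.2% in these data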;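 also: 0% = DAX1-transfected cells with DMSO and 100% = empty-vector control cells with DMSO; inhibition shows as a rise in luminescence from relieved DAX1 repression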
# Target sequence (P51843 207-470 limits assumed): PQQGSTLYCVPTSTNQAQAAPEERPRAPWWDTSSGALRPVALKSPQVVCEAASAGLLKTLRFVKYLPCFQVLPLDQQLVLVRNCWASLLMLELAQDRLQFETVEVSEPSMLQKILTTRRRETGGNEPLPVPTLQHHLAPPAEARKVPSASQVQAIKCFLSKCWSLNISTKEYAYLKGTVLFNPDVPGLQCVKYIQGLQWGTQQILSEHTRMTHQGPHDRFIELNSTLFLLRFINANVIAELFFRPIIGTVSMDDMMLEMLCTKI
# * hit, by the source's call; nt = no result given.
SMILES,ssDAF-12 act,PolyA inh,hcDAF-12 act,DAX1 inh-1,hgDAF-12 ag,DAX1 inh-2
CCOC(=O)[C@@]12CCC3=C1N(CCC3)C(=O)[C@H](CC(=O)NCCCCc1ccccc1)C2,-1,nt,-2,-1,2,nt
O=C(N/N=C/c1ccc(O)cc1)c1cc(C23CC4CC(CC(C4)C2)C3)[nH]n1,1.0*,23,-1,1,1,-1
O=C1C2C(CC3c4ccccc4CCN32)CN1c1ccccc1 (stereo not drawn),0,nt,0,-2,3,nt
Cc1ccc(C(=O)N/N=C\c2ccccn2)cn1,-2,11,0,0,1,2
COc1ccccc1CC(=O)Nc1ccc(C(=O)N2CCCCC2)cc1,-1,-11,0,3.9*,0,1
O=C(Nc1nccs1)c1sc2cc(Cl)ccc2c1Cl,1.4*,2,2,1,5,1
Cc1ccc(-n2c(SCC(=O)Nc3ccc4c(c3)OCCO4)nnc2-c2ccccn2)cc1,-1,nt,-2,0,4,nt
C=CS(=O)(=O)N[C@@H](CSSC[C@H](NS(=O)(=O)C=C)C(=O)OC)C(=O)OC,-2,nt,-3,0,2,nt
CCOc1ccc(S(=O)(=O)NC2=NCCCCC2)cc1,-1,nt,-1,1,0,-1
Cc1nn(C)c(C)c1CNC(=O)Nc1cccc(Cl)c1,0,-2,2,4.0*,11*,2
FC(F)(F)c1cnc(Oc2cccc3ccccc23)c(Cl)c1,1.0*,6,3,0,2,0
Cc1ccc(CNS(=O)(=O)c2cc3c(cc2C)N(C)CCO3)cc1,-1,0,3,-1,1,1
COc1ccc(N2C(=O)C3CCCN3C2c2ccccc2F)cc1 (stereo not drawn),-1,-11,2,1,1,4.9*
CCN(CC)c1ccc2cc(-c3nc4ccccc4n3C)c(=O)oc2c1,1.0*,-8,2,3.6*,3,2
O=C(O)/C=C/c1cnc2ccccc2n1,-1,5,2,0,2,0
CCC(C)OC(=O)c1[nH]c2c(c1C)C(=O)CC(c1ccc(N(C)C)cc1)C2 (stereo not drawn),-1,-8,-3,0,11*,0
Cn1c(SCC(=O)c2ccccc2)ncc(C(=O)Nc2ccccc2)c1=O,1,-3,2,2,4,0
CCC(C)NC(=O)c1cc2cc3ccc(OC)cc3nc2s1 (stereo not drawn),1.4*,-5,4,3.8*,10,1
CCCn1c(=O)c(C(=O)Nc2ccccc2)c(O)c2ccccc21,0,3,5,1,4,0
C[C@H]1COc2cc(Br)ccc2S(=O)(=O)N1Cc1cn(CC2CCCCC2)nn1,-1,nt,-1,0,3,nt
NC(=O)CSc1nnc(-c2cccs2)n1Cc1ccco1,-2,-26,-1,0,-1,5.5*
COCCCNC(=O)CC1C[C@H](C(=O)N2CCOCC2)[C@@]2(C)c3[nH]c4ccc(OC)cc4c3CCN2C1=O (stereo partly drawn),-1,nt,2,4.1*,3,-1
COc1ccc(CNS(=O)(=O)CC2NCc3ccc(C)cc32)cc1 (stereo not drawn),-1,nt,1,0,-1,nt
CCCC[C@H]1C2CC(OC(=O)NCCCc3ccccc3)C(C2)[C@H]2CCCCN21 (stereo partly drawn),-1,nt,0,0,3,nt
O=C(COC(=O)/C=C/c1ccc2c(c1)OCO2)Nc1ccccc1,-1,6,-1,1,3,0
SMILES,ssDAF-12 act,PolyA inh,hcDAF-12 act,DAX1 inh-1,hgDAF-12 ag,DAX1 inh-2
CN1CCc2c(sc3c2C(=O)NC(c2ccc(-c4ccc(Cl)cc4)o2)N3)C1 (stereo not drawn),-1,20,0,0,3,nt
COc1cccc(NC(=O)c2cccc(Cl)c2)c1,0,nt,4,2,12*,1
COc1c(O)ccc(/C=N\NC(=O)c2ccc3c(c2)OCO3)c1[N+](=O)[O-],-1,-2,-1,0,1,5.5*
Cc1nc(NC2CCCC2)c2nnn(Cc3ccccc3)c2n1,-2,nt,-2,0,1,nt
Cc1cccnc1NC(=O)c1ccc(NS(=O)(=O)c2ccc3[nH]c(=O)[nH]c3c2)cc1,-1,-14,4,0,2,1
CCOC(=O)c1cnc2c(N=Nc3ccccc3)c(N)nn2c1N,0.9*,-21,1,2,7,0
O=C(CCCn1c(=O)[nH]c2cc(Cl)ccc2c1=O)NCCCN1CCN(c2ccc(F)cc2)CC1,-2,13,-2,0,-2,-2
Cc1cccc(CCNc2nc3ccc(C)cc3n3cnnc23)c1,-2,-17,0,0,1,5.0*
Cc1cccc(/N=C/c2nc(-c3ccccc3Br)oc2O)n1,-1,-42,2,0,5,-1
CC(C)(C)c1ccc(-c2cn(C[C@H](Cc3ccccc3)n3c(=O)c4ccccc4n3Cc3ccno3)nn2)cc1,-2,nt,-2,-2,1,nt
O=C(N=C1c2ccccc2CN1c1cccc(Cl)c1)c1cccnc1,0,-5,4,1,11*,-1
OCC1OC(C(N=Nc2ccccc2)=NNc2ccccc2)C(O)C1O (stereo not drawn),-1,nt,3,1,3,nt
O=C(Nc1ccccc1)c1cc([N+](=O)[O-])ccc1Cl,0,-14,5.8*,-1,0,0
O=C(Nc1ccccc1)Nc1ccccn1,-1,-19,3,2,5,1
CCn1c(SCC(=O)N2CC(C)OC(C)C2)nc2c([nH]c3ccccc32)c1=O (stereo not drawn),0,0,6.5*,0,1,1
CC1CCCCN1C(=O)c1ccc(Br)o1 (stereo not drawn),0,12,-1,-1,-1,2
CC(C)(CCl)C(=O)Nc1ccc(C(F)(F)F)cc1,1.1*,11,-1,0,3,-1
O=C(Cc1ccc2cccnc2c1)c1ccc(O)cc1O,0,-15,3,2,11*,0
CC(C)C1NC(=S)N(C2CCCCC2)C1=O (stereo not drawn),1.2*,8,-1,0,2,0
CN(C(=O)c1ccccc1Cl)c1ccccc1C(=O)NCc1ccccc1,-1,-9,0,4.1*,3,0
CC(C)(C)OC(=O)NC1CCN(c2nc(-c3ccc(Br)cc3)cs2)CC1,-2,nt,-4,nt,-2,nt
CC(C)c1ccc(NC(=O)C2CCCN(S(=O)(=O)c3cnc[nH]3)C2)cc1 (stereo not drawn),-1,13,-1,0,0,5.5*
O=[N+]([O-])c1ccc(N/N=C/c2cccs2)nc1,-1,-14,3,1,11*,6.0*

# Compound activity (PubChem)
